Experimental data reported in PubChem BioAssay AID1159580 (chemical genetic matrix, 2015).
Values joined by “and” are separate entries in the source; they are usually repeats but may differ in a detail not shown here. Equal values may be shown once. Screen size: about 5,500 compounds; about 2,000 (36%) were called active. Roughly 18% stayed inconclusive and do not appear here. Rule as the data show it: active = normalized growth mostly below about 0.91 (no sharp cut-off); inconclusive = no clear call, values can overlap the other calls; inactive = mostly above about 0.92. This is one part of the list.

Test: chemical genetic growth profiling, strain panel (AID 1159580);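 also: tested at 20 µM; growth read once vehicle control cultures reached saturation at 30 °C; 1 = growth at the plate median or of vehicle wells; lower values mean less growth of the strain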
Conditions: S. cerevisiae deletion strains, growth OD

Measured: normalized growth

CC(=O)NO
active: locus YBR021W, strain FUR4, stronger effect = lower value 0.604
inactive: locus YAL013W, strain DEP1, stronger effect = lower value 0.955 | locus YAL021C, strain ccr4, stronger effect = lower value 0.968 | locus YAL026C, strain drs2, stronger effect = lower value 0.997 | locus YAL030W, strain snc1, stronger effect = lower value 0.99 | locus YBL061C, strain skt5, stronger effect = lower value 0.969 | locus YBR009C, strain hhf1, stronger effect = lower value 0.942 | locus YBR023C, strain chs3, stronger effect = lower value 0.964 | locus YBR171W, strain sec66, stronger effect = lower value 0.963 | locus YBR229C, strain ROT2, stronger effect = lower value 1.01 | locus YBR231C, strain swc5, stronger effect = lower value 0.995 | locus YBR279W, strain paf1, stronger effect = lower value 0.973 | locus YCL011C, strain gbp2, stronger effect = lower value 0.949 | locus YCL016C, strain dcc1, stronger effect = lower value 0.937 | locus YCL029C, strain bik1, stronger effect = lower value 0.999 | locus YCL061C, strain MRC1, stronger effect = lower value 0.968 | locus YCL069W, strain vba3, stronger effect = lower value 0.974 | locus YCR088W, strain abp1, stronger effect = lower value 0.979 | locus YDL005C, strain med2, stronger effect = lower value 0.982 | locus YDL035C, strain GPR1, stronger effect = lower value 0.973 | locus YDL040C, strain nat1, stronger effect = lower value 0.979 | locus YDL074C, strain BRE1, stronger effect = lower value 0.977 | locus YDL101C, strain DUN1, stronger effect = lower value 1.02 | locus YDL185W, strain tfp1, stronger effect = lower value 0.992 | locus YDL192W, strain arf1, stronger effect = lower value 0.989 | locus YDR001C, strain nth1, stronger effect = lower value 0.982 | locus YDR069C, strain doa4, stronger effect = lower value 1.01 | locus YDR101C, strain arx1, stronger effect = lower value 1 | locus YDR137W, strain rgp1, stronger effect = lower value 0.948 | locus YDR150W, strain NUM1, stronger effect = lower value 0.991 | locus YDR159W, strain sac3, stronger effect = lower value 1 | locus YDR162C, strain NBP2, stronger effect = lower value 0.997 | locus YDR195W, strain ref2 0.984 | locus YDR297W, strain sur2, stronger effect = lower value 0.977 | locus YDR318W, strain mcm21, stronger effect = lower value 0.998 | locus YDR334W, strain swr1, stronger effect = lower value 0.976 | locus YDR335W, strain msn5, stronger effect = lower value 0.983 | locus YDR388W, stronger effect = lower value 0.984 | locus YDR392W, strain spt3, stronger effect = lower value 0.744 | locus YDR502C, strain sam2, stronger effect = lower value 0.973 | locus YEL003W, strain gim4, stronger effect = lower value 1 | locus YEL037C, strain rad23, stronger effect = lower value 0.977 | locus YEL061C, strain CIN8 (second series), stronger effect = lower value 0.985 | locus YEL061C, strain CIN8, stronger effect = lower value 1.01 | locus YER015W, strain faa2, stronger effect = lower value 0.975 | locus YER016W, strain bim1, stronger effect = lower value 0.996 | locus YER110C, stronger effect = lower value 0.987 | locus YER111C, strain swi4, stronger effect = lower value 0.965 | locus YER155C, strain BEM2 (second series), stronger effect = lower value 0.996 | locus YER155C, strain BEM2, stronger effect = lower value 1.03 | locus YER167W, strain BCK2, stronger effect = lower value 1.02 | locus YFR010W, strain ubp6, stronger effect = lower value 0.974 | locus YGL078C, strain dbp3, stronger effect = lower value 0.997 | locus YGL086W, strain mad1, stronger effect = lower value 0.991 | locus YGL167C, strain pmr1, stronger effect = lower value 0.978 | locus YGL173C, strain kem1, stronger effect = lower value 0.984 | locus YGL227W, strain vid30, stronger effect = lower value 0.974 | locus YGL240W, strain doc1, stronger effect = lower value 0.963 | locus YGL248W, strain PDE1, stronger effect = lower value 0.97 | locus YGL253W, strain hxk2, stronger effect = lower value 0.965 | locus YGR135W, strain pre9, stronger effect = lower value 0.907 | locus YGR252W, strain gcn5, stronger effect = lower value 0.797 | locus YHR013C, strain ard1, stronger effect = lower value 0.888 | locus YHR027C, strain rpn1, stronger effect = lower value 0.999 | locus YHR030C, strain SLT2, stronger effect = lower value 0.94 and 0.998 | locus YHR079C, strain IRE1 (second series), stronger effect = lower value 0.997 | locus YHR079C, strain IRE1, stronger effect = lower value 0.975 | locus YHR094C, strain hxt1, stronger effect = lower value 0.997 | locus YHR129C, strain ARP1, stronger effect = lower value 1 | locus YHR142W, strain chs7, stronger effect = lower value 0.915 | locus YHR200W, strain rpn10, stronger effect = lower value 0.991 | locus YIL066C, strain RNR3, stronger effect = lower value 0.979 | locus YIL073C, strain SPO22, stronger effect = lower value 0.898 | locus YIL125W, strain kgd1, stronger effect = lower value 0.99 | locus YIR030C, strain dcg1, stronger effect = lower value 1 | locus YJL092W, strain hpr5, stronger effect = lower value 0.974 | locus YJL095W, strain BCK1 (second series), stronger effect = lower value 0.98 | locus YJL115W, strain asf1, stronger effect = lower value 0.954 | locus YJL129C, strain trk1, stronger effect = lower value 0.962 | locus YJL134W, strain LCB3, stronger effect = lower value 1.01 | locus YJL154C, strain vps35, stronger effect = lower value 0.983 | locus YJL164C, strain tpk1, stronger effect = lower value 0.966 | locus YJL166W, strain qcr8, stronger effect = lower value 0.931 | locus YJL168C, strain set2, stronger effect = lower value 0.993 | locus YJL187C, strain SWE1 (second series), stronger effect = lower value 0.954
0.748 (active) and 1 (inactive): locus YJL095W, strain BCK1, stronger effect = lower value
